Screens: PubChem, Sanford-Burnham Center for Chemical Genomics
Mac1 fbg inh: inhibitors of human CD11b/CD18 binding to fibrinogen; P05107+P11215; K562 CD11b/CD18 adhesion to fibrinogen, ATPlite luminescence; Mn2+ added to activate the integrin; inhibition, % at 10 µM; 0.54% of 93,000 active; AID 1497;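 active = primary inhibition of 50% or more at 10 µM, then 40% or more on retest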
CYP2C9 inh: inhibitors of human CYP2C9; CYP2C9 Supersomes, luciferin-H conversion, luminescence; inhibition, % at 5 µM; 20% of 96,000 active;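 active = blocking of liver enzyme CYP2C9 beyond about 50% at 5 µM, limit read from the data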
Target sequence (P11712 whole entry, looked up): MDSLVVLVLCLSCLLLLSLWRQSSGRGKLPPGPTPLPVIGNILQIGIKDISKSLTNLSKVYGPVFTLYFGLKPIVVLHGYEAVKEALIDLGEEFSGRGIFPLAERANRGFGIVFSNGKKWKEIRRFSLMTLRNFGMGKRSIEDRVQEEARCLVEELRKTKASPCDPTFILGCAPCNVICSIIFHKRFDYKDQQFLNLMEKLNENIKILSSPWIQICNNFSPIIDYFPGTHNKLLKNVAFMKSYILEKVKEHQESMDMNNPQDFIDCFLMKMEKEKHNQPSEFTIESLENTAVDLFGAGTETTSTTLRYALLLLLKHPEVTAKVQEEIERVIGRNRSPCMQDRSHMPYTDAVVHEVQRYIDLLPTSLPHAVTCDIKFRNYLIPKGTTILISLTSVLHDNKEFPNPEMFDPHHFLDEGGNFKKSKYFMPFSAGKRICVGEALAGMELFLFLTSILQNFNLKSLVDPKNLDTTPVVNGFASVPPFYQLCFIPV
CYP2C19 inhib: inhibitors of human CYP2C19. CYP2C19 Supersomes, luciferin-H EGE luminescence, 30 min. P33261. inhibition, % at 5 µM. 21% of 96,000 active;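 active = CYP2C19 inhibition above a set limit at 5 µM in the primary screen, cut at about 50% in these data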
CYP2C19 activ: activators of human cytochrome P450 2C19 | recombinant CYP2C19, luciferin-H EGE luminescence; hits give high values; 0 = fully inhibited enzyme, 1 = untreated enzyme | activation factor at 5 µM | 96,000 tested, under 10 active;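 active = activation factor of at least 2 at 5 µM in the primary screen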
CD11b adhes enh: enhancers of human CD11b/CD18 binding to fibrinogen; 0.07% of 93,000 active; activation, % at 10 µM; K562 CD11b/CD18 adhesion to fibrinogen, ATPlite luminescence;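 active = 10 µM primary screen giving 50% or more activity, confirmed by 40% or more on retest at that dose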
CYP2C9 activ: CYP2C9 (human) activation; 1.4% of 96,000 active; P11712; recombinant CYP2C9, luciferin-H conversion, luminescence; hits give high values; factor 1 = untreated enzyme, 0 = blocked; AID 1024; activation factor at 5 µM;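 active = activation factor of 2 or more for CYP2C9 at a 5 µM dose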
Each line names hits and unclear results; the compound was inactive in the other large screens. A selection: hits, their analogues and other compounds. The true share with any hit is near 28%.

Cc1cc(C(=O)Nc2sc3c(c2C#N)CCC3)no1	none
Brc1ccc(NCc2nnc3n2CCCCC3)cc1	CYP2C19 inhib 63.6
Cc1ccc(OCC(=O)N2CCN(c3ccc([N+](=O)[O-])c(N4CCOCC4)c3)CC2)cc1	CYP2C9 inh 57.1
COc1cc(C(=O)NCc2nnc(SCC(=O)Nc3cc(C)cc(C)c3)o2)cc(OC)c1OC	none
Cc1ccc(CN(c2ccc(C(=O)N3CCCC3)cc2)S(C)(=O)=O)cc1	none
c1ccc(-c2cc(CSc3nc4ccccc4[nH]3)on2)cc1	CYP2C9 inh 62
Cc1c(C(=O)N2CCCCCC2)nnn1-c1nonc1N	none
COC(=O)c1ccccc1NC(=O)C1CCCN(S(=O)(=O)c2ccccc2)C1 (stereo unspecified)	none
COc1ccc(NC(=O)NC(C)c2ccncc2)cc1OC (stereo unspecified)	CYP2C9 inh 59.5
O=C(Cn1nc(C(F)(F)F)c2c1CCCC2)NCc1ccco1	CYP2C19 inhib 55.7, CYP2C9 activ 2.1
CCc1ccc(/C=C/C(=O)C2C(=O)c3ccccc3C2=O)cc1	Mac1 fbg inh 95.3, CYP2C9 inh 59.5
CC(C)OC(=O)CCCN1C(=O)c2ccc(N)cc2C1=O	CYP2C19 inhib 74.3
CC(=O)Oc1ccc(CCC(C)OC(C)=O)cc1 (stereo unspecified)	none
CCOC(=O)c1c(NC(C)=O)sc2c(OC(C)=O)cccc12	none
Cc1ccc(S(=O)(=O)C(C)C(=O)c2ccc3c(c2)OCCO3)cc1 (stereo unspecified)	CYP2C19 inhib 87
CN(CC(=O)Nc1ccncc1)S(=O)(=O)c1ccc(Cl)cc1	CYP2C9 inh 80, CYP2C19 inhib 100
CC(=O)NC1(c2ccccc2)CCN(Cc2nnnn2C(C)(C)C)CC1	CYP2C19 inhib 66.9
Clc1cccc(-c2cc3nc4c(c(N5CCOCC5)n3n2)CCCC4)c1	CYP2C9 inh 89, CYP2C19 inhib 70
O=C(O)CCC(=O)Nc1nc2ccccc2s1	none
Cn1c(COc2ccccc2)nnc1SCC(=O)NCc1ccccc1	none
Cc1ccc(CSC2=Nc3sccc3C3=NC(=O)CN23)cc1	CYP2C19 inhib 66.1 (no result: Mac1 fbg inh, CD11b adhes enh)
COc1ccc(Cl)cc1NS(=O)(=O)c1ccc(S(=O)(=O)N2CCCC2)cc1	none
CCOc1ccc2[nH]c(=O)c(C(c3nnnn3CC3CCCO3)N3CCc4ccccc4C3)cc2c1 (stereo unspecified)	CYP2C9 inh 68, CYP2C19 inhib 50
O=C(Cn1[nH]c(=O)c2ccccc2c1=O)Nc1ccc(-c2nnc3n2CCCCC3)cc1	none
CC(C)NC(=O)C1CCN(C(=O)N(C)C)CC1	none
O=C(OCC1OC(n2cnc3c(N(C(=O)c4ccccc4)C(=O)c4ccccc4)ncnc32)C(O)C1F)c1ccccc1 (stereo unspecified)	CYP2C9 inh 94, CYP2C19 inhib 80
COc1ccc(NS(=O)(=O)c2cc(C)ccc2NC(=O)c2cc(C)oc2C)cc1	CYP2C19 inhib 71.1
Cn1c(CN2CCOCC2)c(C#N)c2ccccc21	CYP2C19 inhib 88.2
CC1CCC2(CC1)N=C(N)Nc1nc3ccccc3n12 (stereo unspecified)	none (no result: Mac1 fbg inh, CD11b adhes enh)
COC(=O)c1nnn(CC(=O)Nc2cccc(Cl)c2C)c1C(=O)OC	CYP2C19 inhib 89.5
O=C(Nc1ccc(C(F)(F)F)cc1)c1cc(S(=O)(=O)NCC2COc3ccccc3O2)ccc1F (stereo unspecified)	none (no result: CYP2C9 inh, CYP2C19 inhib, CYP2C19 activ, CYP2C9 activ)
CCc1cc(C=C(Cl)Cl)oc(=O)c1C	CYP2C19 inhib 83
COc1ccc(N2CCN(C(=O)CN(Cc3ccc(Cl)cc3)S(C)(=O)=O)CC2)cc1	none
C=CCn1cnc2c(NCc3ccccc3)ncnc21	CYP2C19 inhib 69.8
OCc1nc2ccccc2n1CC(O)Cn1ccc2ccccc21 (stereo unspecified)	CYP2C9 inh 84.1, CYP2C19 inhib 90.1
CCOC(=O)c1ccc(NC(=O)CCc2ccc(C)o2)cc1	CYP2C9 inh 55 (no result: Mac1 fbg inh, CD11b adhes enh)
Cn1c(Sc2ccc(C(F)(F)F)cc2[N+](=O)[O-])nnc1-c1ccccc1	CYP2C9 activ 2
CCS(=O)(=O)N1CCC(NC(C)=O)(c2ccccc2)CC1	none
Cc1ccccc1CN1CCN(Cc2ccccc2C(F)(F)F)CC1	CYP2C19 inhib 90.7
O=C(O)c1ccc(COc2ccccc2Cl)cc1	none
CCOc1ccccc1N1Cc2cc(C)c(C)cc2C1	CYP2C19 inhib 54.4
O=C(NCCc1csc(-c2cccnc2)n1)c1cccc2ccccc12	CYP2C9 inh 86, CYP2C19 inhib 79
COc1cc(/C=C2/C(=N)N3C=CSC3=NC2=O)ccc1OCCCOc1ccccc1C	CYP2C9 inh 76
O=C(c1ccc(N2CCOCC2)nc1)N1CCCCC1	none
CC(C)C(=O)Nc1cc(=O)[nH]c2ncnn12	none
O=C(Nc1ccccc1C(=O)O)c1ccccc1	none
Cc1cc(C)cc(Oc2nc(-c3ccccc3)cc(C)c2S(C)(=O)=O)c1	CYP2C9 inh 89, CYP2C19 inhib 52
CCOC(=O)c1[nH]c(C)c(C(=O)Nc2cccc(Cl)c2C)c1C	none
CCOC(=O)c1ccccc1NC(=O)C1COc2ccccc2O1 (stereo unspecified)	CYP2C19 inhib 87
Cc1cc(C)c(S(=O)(=O)N(CC(=O)NCc2cccnc2)C2CCCCC2)c(C)c1	CYP2C9 inh 94.4, CYP2C19 inhib 99.2
CCSc1nnc(CCNC(=O)OC(C)(C)C)o1	none
CCOc1cc(C2C(C(=O)N3CCCCC3)=C(C)NC3=C2C(=O)CCC3)cc(Br)c1O (stereo unspecified)	none
COC(=O)NC(NC(=S)Nc1ccccc1OC)C(Cl)(Cl)Cl (stereo unspecified)	none (no result: CYP2C9 inh, CYP2C19 inhib, CYP2C19 activ, CYP2C9 activ)
CCC(NC(=O)Nc1nnc(C(F)(F)F)s1)(C(F)(F)F)C(F)(F)F	Mac1 fbg inh 107, CYP2C9 inh 71
O=C(Nc1nc2c(cc3c4c(cccc42)CC3)s1)c1ccccc1Cl	none (no result: CYP2C9 inh, CYP2C19 inhib, CYP2C19 activ, CYP2C9 activ)
Cc1cccc(-c2oc(C)c(C)[n+]2[O-])c1	none
COc1ccc(Cn2c(CCC(=O)Nc3ccc(C)c(C)c3)nc3cccnc32)cc1	CYP2C9 inh 98, CYP2C19 inhib 64
Cc1ccc(S(=O)(=O)[N-]c2nc3ccccc3nc2-n2cc[n+](CCC(C)C)c2)cc1	CYP2C9 inh 94.4, CYP2C19 inhib 56.2
C=CCNc1nc(-c2ccc(O)c(C(N)=O)c2)cs1	CYP2C19 inhib 75
CCOC(=O)c1sc(C)c(C(=O)NCC(C)(C)CN(C)C)c1N	none (no result: Mac1 fbg inh, CD11b adhes enh)
